Test results from PubChem BioAssay (Tox21).
Inconclusive results are not listed. A call without a number means that no potency is given here. The source made the active and inactive calls. Calls follow the shape of the dose curve; as a rule, active = well fitted activation curve with a large enough effect in the signal ratio in the repeat runs (not every such curve was filed as active); inconclusive = weak or mixed curves; inactive = flat fitted curve, though single readings scatter; the % refers to the signal ratio.

Experiment: p53 small molecule agonists, cell-based qHTS assay (AID 1963582)
Conditions: HCT-116 p53RE-bla reporter, beta-lactamase FRET ratio, 16 h; series mostly up to 66 µM
Source text: National Center for Advancing Translational Sciences [NCATS]
Division of Preclinical Innovation [DPI]
U.S. Environmental Protection Agency [EPA]
National Institutes of Environmental Health Sciences [NIEHS]
National Toxicology Program [NTP]
U.S. Food and Drug Administration [FDA]
p53, a tumor suppressor protein, is activated following cellular insult, including DNA damage and other cellular stresses. The activation of p53 regulates cell fate by inducing DNA repair, cell cycle arrest, apoptosis, or cellular senescence. The activation of p53, therefore, is a good indicator of DNA damage and other cellular stresses. […] The activation of the reporter gene under culture conditions can be detected by fluorescence intensity. This cell line was used to screen the Tox21 10K compound library in a 1536-well plate format and to identify agonists that activate the p53 signaling pathway.
Tox21 Assay Protocol Summary:
The p53RE-bla cells were dispensed at 4,000 cells/5 ul/well in 1536-well black wall/clear bottom plates using a Multidrop dispenser. After the assay plates were incubated at a 37 C/5% CO2 incubator for 5 hours, 23 nL of compounds dissolved in DMSO, positive controls or DMSO only was transferred to the assay plate by a pin tool. The plates were incubated at 37 C for 16 hours. After 1 uL of LiveBLAzerTM B/G FRET substrate was added using a Flying Reagent Dispenser, the plates were incubated at room temperature for 2 hours, and fluorescence intensity was measured by an Envision plate reader.
Potency is read from the fitted curve at half-maximal effect.

Row | SMILES | Potency | activation
1 | O=C(Cl)c1ccc(Cl)cc1Cl | inactive | 
2 | COc1cccc2c1C(=O)c1c(O)c3c(c(O)c1C2=O)C[C@@](O)(C(=O)CO)C[C@@H]3O[C@H]1C[C@H](N)[C@H](O[C@@H]2CCCCO2)[C@H](C)O1 | 1.78 µM (active) | 
3 | CCOC(=O)C(C)Oc1ccc(Oc2nc3ccc(Cl)cc3o2)cc1 (stereo not given) | inactive | 
4 | O=S(=O)(O)c1cc(Cl)c(Cl)cc1Cl | inactive | 
5 | COC(=O)C1=C(C)NC(C)=C(C(=O)O[C@@H]2CCCN(Cc3ccccc3)C2)[C@@H]1c1cccc([N+](=O)[O-])c1 | inactive | 
6 | COC(C(=O)O)c1ccccc1 (stereo not given) | inactive | 
7 | CO[C@@]12[C@H](COC(N)=O)C3=C(C(=O)C(C)=C(N)C3=O)N1C[C@@H]1N[C@@H]12 | 15.8 µM (active) | 
8 | COC(=O)C1=C(C)NC(C)=C(C(=O)OCCc2ccc(N3CCN(C(c4ccccc4)c4ccccc4)CC3)cc2)C1c1cccc([N+](=O)[O-])c1 (stereo not given) | inactive | 
9 | CC(=O)[O][Al] | inactive | 
10 | O=C1OC2(c3ccc(O)cc3Oc3cc(O)ccc32)c2ccc(N=C=S)cc21 | inactive | 
11 | Cc1ccccc1N=Nc1ccc(N=Nc2c(O)ccc3ccccc23)c(C)c1 | inactive | 
12 | CCCCCCCC/C=C/CCCOC(C)=O | inactive | 
13 | CCOC(=O)COc1ccc2c(c1)CC(NCC(O)c1cccc(Cl)c1)CC2 (stereo not given) | inactive | 
14 | Cc1ccc(O)c(C(=O)c2ccccc2)c1 | inactive | 
15 | O=C(CC(=O)c1ccccc1)c1ccccc1 | inactive | 
16 | c1cc2ccc3ccc4ccc5cccc6c(c1)c2c3c4c56 |  | 5.49% [at 2.33 µM] (inactive)
17 | Cc1ccc(O)c2ncccc12 | inactive | 
18 | c1coc(Cn2cccc2)c1 | inactive | 
19 | CCN1CCOCC1 | inactive | 
20 | CCC[C@@H]1C[C@@H](C(=O)N[C@@H]([C@H]2O[C@H](SC)[C@H](O)[C@@H](O)[C@H]2O)[C@@H](C)O)N(C)C1 | inactive | 

Row | SMILES | Potency | activation
21 | C[C@@H](O)C(=O)O | inactive | 
22 | CCC(C)(CN(C)C)OC(=O)c1ccccc1 (stereo not given) | inactive | 
23 | c1ccc2sc(SN3CCOCC3)nc2c1 | inactive | 
24 | CN1CCC[C@@H]1CCO[C@](C)(c1ccccc1)c1ccc(Cl)cc1 | inactive | 
25 | Nc1ccc([N+](=O)[O-])c(N)c1 | inactive | 
26 | CC1=CC=C(C(C)C)CC1 | inactive | 
27 | CCCN(C1CCN(C(=O)C2CCNCC2)CC1)[C@@H]1CCc2ccc(OC)cc2C1 | inactive | 
28 | CCCCCCCCCCC[C@@H](C[C@@H]1OC(=O)[C@H]1CCCCCC)OC(=O)[C@H](CC(C)C)NC=O | inactive | 
29 | O=P(c1ccccc1)(c1ccccc1)c1ccccc1 | inactive | 
30 | CCOC(=O)[C@@H](C)Oc1ccc(Oc2nc3ccc(Cl)cc3o2)cc1 | inactive | 
31 | O=S(=O)(O)c1ccc(Nc2nc(Nc3ccc(/C=C/c4ccc(Nc5nc(Nc6ccc(S(=O)(=O)O)cc6)nc(N(CCO)CCO)n5)cc4S(=O)(=O)O)c(S(=O)(=O)O)c3)nc(N(CCO)CCO)n2)cc1 | inactive | 
32 | O=C(CCCN1CCC(O)(c2ccc(Cl)cc2)CC1)c1ccc(F)cc1 | inactive | 
33 | CC(=O)OCC(=O)[C@@]1(O)[C@H](OC(C)=O)C[C@H]2[C@@H]3CCC4=CC(=O)C=C[C@]4(C)[C@@]3(F)[C@@H](O)C[C@@]21C | inactive | 
34 | CC(CN)CC(C)(C)CCN (stereo not given) | inactive | 
35 | CCCCNC(=S)NCCCC | inactive | 
36 | CCOc1ccccc1OCC1CNCCO1 (stereo not given) | inactive | 
37 | CN1C(=O)c2ccccc2C1=O | inactive | 
38 | CCCOCC(C)OCC(C)O (stereo not given) | inactive | 
39 | CC(=O)Nc1ccc(S(=O)(=O)Nc2ccc([N+](=O)[O-])cc2)cc1 | inactive | 
40 | O=[N+]([O-])c1cccc(C(F)(F)F)c1 | inactive | 
